Among the data in PubChem BioAssay AID431 (Sanford-Burnham Center for Chemical Genomics, 2006) are cytotoxicity values, retold here.

About 1,100 (1.7%) of roughly 63,000 compounds were called active.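 How the source made its calls: active means compounds whose percent cytotoxicity in the single-dose primary screen, scaled between solvent and toxic-drug controls, exceeds 50; inactive means the rest.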 The list comes from a sample in which actives are over-represented; it also holds similar structures and randomly drawn compounds. Measured potencies and affinities stand elsewhere.

The nature of the experiment: cytotoxicity in KRAS-transformed pancreatic duct cells, primary screen, cell-based, fluorescence, HTS (AID 431).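 Further: 0% = DMSO solvent wells and 100% = doxorubicin-treated wells.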 Conditions: HPDE-C7K KRASV12 cells, Alamar Blue viability, 48 h; at 10 µM; active compounds read high. (Resazurin is reduced to fluorescent resorufin, in cell work by metabolically active cells.)
As to `CC(=O)Nc1ccc(OC(F)(F)C(F)C(F)(F)F)c(NC(C)=O)c1` (stereo not drawn), the cytotoxicity is -5.3% (inactive).

On to `O=C(CSc1nc2ccccc2[nH]1)N1CCCCC1`, for which the cytotoxicity is 0.6% (inactive).

Consider `CC[C@@H](C)[C@H](NC(=O)OC(C)(C)C)c1nnc(S(=O)(=O)Cc2cc(C)ccc2C)o1`, for which the cytotoxicity is 46.9% (inactive).

For `Cc1sc2nc(SCC(=O)NCc3ccco3)n(-c3ccccc3)c(=O)c2c1C`, the cytotoxicity was 7.2% (inactive).

Regarding `CCSC1=N/C(=C\c2ccc3c(c2)OCO3)C(=O)S1`, the cytotoxicity was 40.9% (inactive).

As to `O=C(Cn1c(=O)sc2ccccc21)NCCOc1ccccc1F`, the cytotoxicity was -11.5% (inactive).

As to `Cn1c(NCCN2CCOCC2)nc2c1c(=O)n(Cc1cccc(Cl)c1)c(=O)n2C`, the cytotoxicity is 22.4% (inactive).

For the compound `CCOc1ccc(NS(=O)(=O)c2ccc(SC)cc2)cc1`, the cytotoxicity is 8.6% (inactive).

In the case of `Cc1c(NC(=O)Nc2cccc(Cl)c2)c(=O)n(-c2ccccc2)n1C`, the cytotoxicity was -10.4% (inactive).

Regarding `Cc1ccc(NC(=O)CC2Nc3ccccc3NC2=O)cc1Cl` (stereo not drawn), the cytotoxicity is 51.6% (active).

Regarding `Cc1cccnc1Nc1nc(-c2ccc(O)cc2O)cs1`, the cytotoxicity is 78% (active).

With `COc1cc(C(=O)OC(C)CN2CCN(C)CC2)cc(OC)c1OC` (stereo not drawn), the cytotoxicity was -37.3% (inactive).

Regarding `COc1cccc(CCC(=O)O)c1OC`, the cytotoxicity is -7% (inactive).

For `CC(OC(=O)C1CC=CCC1C(N)=O)C(Cl)=C(Cl)Cl` (stereo not drawn), the cytotoxicity is -9.4% (inactive).

Consider `CCN(CC)CCOc1nc(C)nc2c1oc1ccccc12`, for which the cytotoxicity was -1.3% (inactive).

With `COc1ccc(CC(=O)Nc2c3c(nn2-c2cccc(C)c2C)CS(=O)C3)cc1OC` (stereo not drawn), the cytotoxicity is 0.8% (inactive).

With `CCOC(=O)C1=C(CSc2nc(-c3ccncc3)ccc2C#N)OC(N)=C(C#N)C1c1cccnc1` (stereo not drawn), the cytotoxicity is 20% (inactive).

Consider `COc1ccc(CN(Cc2ccccn2)C(=O)CN2C(=O)COc3ccccc32)cc1`, for which the cytotoxicity is -15.4% (inactive).

As for `COc1cccc(N2CCN(C(=O)CCn3c(=S)[nH]c4cc5c(cc4c3=O)OCO5)CC2)c1`, the cytotoxicity was -4.3% (inactive).

Consider `Cc1c(NC(=O)COC(=O)c2cc3c4ccccc4n(C)c3s2)c(=O)n(-c2ccccc2)n1C`, for which the cytotoxicity was 19.8% (inactive).

As to `Cn1c(=O)c(C(=O)NC2CCCCCCC2)c(O)c2ccccc21`, the cytotoxicity was 13.6% (inactive).

Regarding `CC(=NC1CCCC1)c1c(C)[nH]n(-c2nc3ccccc3s2)c1=O`, the cytotoxicity was -31.1% (inactive).

For the compound `CCCCNc1ncnc2c1cnn2-c1ccccc1`, the cytotoxicity was 61.8% (active).

Regarding `CSC1=NCCN1C(=O)Cc1ccc(Cl)cc1`, the cytotoxicity is 3.5% (inactive).

In the case of `O=C(Cc1cn2ccsc2n1)Nc1nc2c(s1)CCCC2`, the cytotoxicity was 23.2% (inactive).

Take `CCOc1ccc(Cn2c(=O)oc3ccc(C)cc32)cc1OC`: the cytotoxicity is -2.4% (inactive).

`COc1ccc(Cl)cc1S(=O)(=O)N1CCN(C(=O)c2cc(OC)c(OC)c(OC)c2)CC1`: the cytotoxicity was -3.4% (inactive).

Take `N#Cc1cc(Oc2cccc3cccnc23)c(-n2nnc3ccccc32)cc1C#N`: the cytotoxicity is 74.9% (active).

`CSC1=C(C#N)C(C)C2=C(CC(C)(C)CC2=O)N1` (stereo not drawn): the cytotoxicity was -15.4% (inactive).

With `CCOC(=O)c1c(C)[nH]c(C(=O)OC/C(O)=C(\C#N)c2nc3ccccc3[nH]2)c1C`, the cytotoxicity was 81.8% (active).

Take `COc1ccc(-n2nnnc2-c2cccc(OC)c2)cc1`: the cytotoxicity is 60.7% (active).

On to `C=CCn1cnc2c(c1=O)c1nc3ccccc3nc1n2-c1ccc(C)cc1`, for which the cytotoxicity was 13.4% (inactive).

Consider `CCN(CC)CCN1C(=O)C(O)=C(C(=O)c2sc(C)nc2C)C1c1cccnc1` (stereo not drawn), for which the cytotoxicity is -8.8% (inactive).

For `Cc1nnc2n1N=CC=C(C(C)(C)C)S2`, the cytotoxicity is -17.2% (inactive).

In the case of `c1ccc(Cn2nnnc2CN2CCCC2)cc1`, the cytotoxicity was -11% (inactive).

As for `O=C(O)CCC(=O)c1ccc2c(c1)OCCO2`, the cytotoxicity is 1.9% (inactive).

`COc1ccc(-c2nnc3sc(-c4cccs4)nn23)cc1OC`: the cytotoxicity was 11.7% (inactive).

Regarding `Cc1ccc2nc(NCc3ccccc3)[nH]c2c1`, the cytotoxicity is 85% (active).

As for `CCOc1cc(NC(=O)c2ccco2)c(OCC)cc1NC(=O)c1cc(OC)c(OC)c(OC)c1`, the cytotoxicity is 7.5% (inactive).

With `COC(=O)C1=C(C)NC(=O)CC1c1cccc(Cl)c1Cl` (stereo not drawn), the cytotoxicity was -0.8% (inactive).

With `C=CCSC1=N/C(=C\C=C\c2ccco2)C(=O)S1`, the cytotoxicity was 33.1% (inactive).

On to `CCC(C)N(C(=O)COC(=O)Cc1n[nH]c(=O)c2ccccc12)C1CCS(=O)(=O)C1` (stereo not drawn), for which the cytotoxicity is -29.5% (inactive).

In the case of `CC(=O)N(c1ccc2oc(=O)sc2c1)S(=O)(=O)c1cccs1`, the cytotoxicity was 14.7% (inactive).

With `CS(=O)(=O)N1CCN(c2nc(-c3ccccc3)cs2)CC1`, the cytotoxicity is 11.2% (inactive).

`COc1ccc(C2C3=C(CCCC3=O)Nc3nc(C(F)(F)F)nn32)cc1OC` (stereo not drawn): the cytotoxicity is -12.5% (inactive).

On to `CC(=O)N1CCc2c(sc(NC(=O)CN3C(=O)CCC3=O)c2C(N)=O)C1`, for which the cytotoxicity is 0.3% (inactive).

For `CCOC(=O)c1c(N)sc2c(OC)c(Br)ccc12`, the cytotoxicity is 58.8% (active).

In the case of `O=c1[nH]c2ccc(Cl)cc2c(-c2ccccc2)c1N1CCOCC1`, the cytotoxicity is 12.4% (inactive).

As for `CCOC(=O)C1=C(CSc2nc3c(cc2C#N)CCC3)OC(N)=C(C#N)C1c1ccccc1` (stereo not drawn), the cytotoxicity is 108% (active).

Regarding `COc1cccc(C(=O)Nc2ccc(C)cc2)c1`, the cytotoxicity is 4.1% (inactive).

Regarding `O=C(CC(NS(=O)(=O)c1ccc(Cl)cc1)c1ccco1)NCc1cccnc1` (stereo not drawn), the cytotoxicity was -10.2% (inactive).

Turning to `COc1cccc(NC(=O)N2CCC(C(=O)Nc3ccc(C)cc3C)CC2)c1`, the cytotoxicity was -5.2% (inactive).

Take `CC(=O)c1ccc(Oc2cc(C)nc(-n3nc(C)cc3C)n2)cc1`: the cytotoxicity was 56.4% (active).

As for `CN(C)/C=C1/Sc2ccccc2C1=O`, the cytotoxicity is -18.3% (inactive).

On to `O=C(CN1CCN(c2ccccn2)CC1)N1c2ccccc2Sc2ccc(C(F)(F)F)cc21`, for which the cytotoxicity was 17% (inactive).

Consider `CCOC(=O)C1=C(CSc2nc3c(cc2C#N)CN(C)CC3)OC(N)=C(C#N)C1c1ccccc1` (stereo not drawn), for which the cytotoxicity is 14.3% (inactive).

For `COc1ccc(C2=CC(c3ccc(C)cc3)n3nnnc3N2)cc1` (stereo not drawn), the cytotoxicity was -4.4% (inactive).

Take `CCn1c(=N)n(CC(O)COc2cccc(C)c2)c2ccccc21` (stereo not drawn): the cytotoxicity is 23.6% (inactive).

For `O=C(NCCc1c[nH]c2ccccc12)c1ccc(S(=O)(=O)NCc2ccco2)cc1`, the cytotoxicity was 51.2% (active).

Consider `CCn1c(-c2ccco2)nc2ccccc21`, for which the cytotoxicity is 5.1% (inactive).

With `COc1ccccc1C1c2c(oc3ccc(Cl)cc3c2=O)C(=O)N1c1cc(C)on1` (stereo not drawn), the cytotoxicity is -23.6% (inactive).

In the case of `COc1ccc(Nc2cc(=O)n(C3CCCCC3)c(=O)[nH]2)c(OC)c1`, the cytotoxicity is -8.6% (inactive).

Take `Cc1ccc(C2CC(=O)NC(SCC(=O)OCc3ccccc3)=C2C#N)o1` (stereo not drawn): the cytotoxicity is 55.7% (active).

Consider `CCOC(=O)c1sc(NC(=O)CSc2nc3c(cc2C#N)CCC3)c(C#N)c1C`, for which the cytotoxicity is -0.1% (inactive).

Consider `CCN(CCCNC(=O)c1[nH]c(C)c(C(C)=O)c1C)c1ccccc1`, for which the cytotoxicity was 11.4% (inactive).

Regarding `C=CCn1c(N)c(C(=O)OCCC)c2nc3ccccc3nc21`, the cytotoxicity was 7.1% (inactive).

For `CN(C)CC(=O)c1ccc(-c2ccccc2)cc1`, the cytotoxicity is -1.7% (inactive).

In the case of `Cc1nn(-c2ccccc2)c(C)c1C(=O)OC/C(O)=C(\C#N)c1nc2ccccc2[nH]1`, the cytotoxicity is 13% (inactive).

As to `C=CCNC(=O)c1c(N)n(-c2cccc(S(N)(=O)=O)c2)c2nc3ccccc3nc12`, the cytotoxicity was 8.3% (inactive).

Take `CCN1C(=O)c2cccc3c(S(=O)(=O)Nc4ccccc4OC)ccc1c23`: the cytotoxicity is 15.9% (inactive).

`N#CCCS(=O)(=O)c1nnnn1-c1ccccc1`: the cytotoxicity was 67.8% (active).

Regarding `O=C(NCC1CCCO1)c1cc(-c2ccncc2)nc2ccc(S(=O)(=O)N3CCOCC3)cc12` (stereo not drawn), the cytotoxicity is -15.7% (inactive).

Consider `CCOC(=O)C(Cc1ccccc1)C(=O)Nc1nccs1` (stereo not drawn), for which the cytotoxicity was 15.3% (inactive).

As to `Cn1c(NCc2ccccc2)nc2c1c(=O)n(Cc1ccc(Br)cc1)c(=O)n2C`, the cytotoxicity is 21.3% (inactive).

`CCN(CC(=O)Nc1ccc2c(c1)OCCO2)Cc1cc(=O)oc2c(C)c(C)ccc12`: the cytotoxicity is 9.3% (inactive).

As to `CC(C)CC(=O)Nc1ncnc2c1C(=O)CC(C)(C)C2`, the cytotoxicity is -2.6% (inactive).

On to `COc1ccc(OCCC(=O)Nc2cc(C)on2)cc1`, for which the cytotoxicity is 1.4% (inactive).

Regarding `O=C(NCc1ccco1)C(Cc1ccccc1)N1C(=O)c2ccccc2C1=O` (stereo not drawn), the cytotoxicity was -12.8% (inactive).

As to `N#CC1=C2SCN(c3ccccc3)CN2C(=O)CC1c1cccs1` (stereo not drawn), the cytotoxicity is 2.6% (inactive).

For `CCOc1cc2nc(-c3ccc(OC)c(OC)c3)nc(N3CCOCC3)c2cc1OC`, the cytotoxicity was 74.8% (active).

On to `COc1ccccc1NC(=O)c1ccc(Cl)c(S(=O)(=O)N2CCOCC2)c1`, for which the cytotoxicity was -3.3% (inactive).

On to `CCOC(=O)C1CCN(C(=O)CCn2c(=O)[nH]c3ccccc3c2=O)CC1`, for which the cytotoxicity was -4.8% (inactive).

For the compound `Cc1ccc(N(CC(=O)Nc2ccc3c(c2)OCCO3)S(=O)(=O)c2c(C)n[nH]c2C)cc1`, the cytotoxicity is 9.8% (inactive).

As to `c1ccc(-c2cc(-c3nc(-c4cccnc4)no3)c3ccccc3n2)cc1`, the cytotoxicity is -19.7% (inactive).

In the case of `CCCC(=O)Nc1cc(-c2nn(C)c(=O)c3ccccc23)ccc1N1CCCCC1`, the cytotoxicity was -4.5% (inactive).

With `COc1ccc(C(=O)Nn2c(SCC(=O)NCC3CCCO3)nc3ccccc3c2=O)cc1` (stereo not drawn), the cytotoxicity is -11% (inactive).

For `Cc1cc(-c2cc(-c3ccc(Cl)cc3)nc(N)c2C#N)co1`, the cytotoxicity was 92% (active).

As to `COc1ccc(C(=O)CSC2=C(C#N)C3(CCCCC3)C(C#N)=C(N)N2)cc1`, the cytotoxicity is 30.1% (inactive).

On to `Cc1cc(N2C(=O)C(=O)/C(=C(/O)c3ccccc3)C2c2cccc(Br)c2)no1` (stereo not drawn), for which the cytotoxicity was 0.9% (inactive).

As for `COc1ccc(Nc2nc3ccccc3nc2C)cc1`, the cytotoxicity is 20% (inactive).

In the case of `Cc1ccc(-c2csc3nnc(SCC(=O)Nc4nsc(-c5ccccc5)n4)n23)cc1`, the cytotoxicity is -0.3% (inactive).

As to `Clc1ccc(OCc2nn3c(C4CCCCC4)nnc3s2)cc1`, the cytotoxicity was 17.1% (inactive).

Consider `c1ccc(-c2nnc(-c3ccccn3)nn2)nc1`, for which the cytotoxicity is 8.9% (inactive).

For `CCOC(=O)N1CCN(C(=O)CCc2nc3sc4c(c3c(=O)[nH]2)CCCC4)CC1`, the cytotoxicity is 4.1% (inactive).

Regarding `CC(C)CCn1c(SCC(N)=O)nc2c1c(=O)n(C)c(=O)n2C`, the cytotoxicity is -10.1% (inactive).

Consider `O=C(NCc1ccc(F)cc1)c1cc2n(n1)C(C(F)(F)F)CC(C1CC1)N2` (stereo not drawn), for which the cytotoxicity was -22% (inactive).

Take `COC(=O)c1ccc(CSc2nc3c(cnn3-c3ccc(C)c(C)c3)c(=O)[nH]2)o1`: the cytotoxicity was 8% (inactive).

`CCn1c(SCC(=O)Nc2ccc3c(c2)c2ccccc2n3CC)nnc1-c1ccco1`: the cytotoxicity was 57.1% (active).

Take `C=C(C)COc1ccc(-c2nc(N)ncc2Oc2ccc(OC)cc2)c(O)c1`: the cytotoxicity is -0.9% (inactive).

With `CCN1CCCC1CN(Cc1cc2cc(C)cc(C)c2[nH]c1=O)C(=O)Nc1ccccc1OC` (stereo not drawn), the cytotoxicity was 20.9% (inactive).

Regarding `O=C(Nc1ccc2oc(-c3ccccc3F)nc2c1)c1ccc2c(c1)OCCO2`, the cytotoxicity was 83.6% (active).

For `COCCn1c(SCC(=O)Nc2nc(C)c(Cl)cc2Cl)nc2ccccc21`, the cytotoxicity is -6.8% (inactive).

Take `CC(C)N(C(=O)COc1ccc(Br)cc1Cl)C(C)C`: the cytotoxicity was -4.2% (inactive).
